target: T1, Aspartate--tRNA(Asp/Asn) ligase (Mycobacterium tuberculosis (strain ATCC 25618 / H37Rv)) (UniProt P9WFW3); test: Assay for Asp RNA synthetase-1 from Mycobacterium tuberculosis; type: functional; set-up: scale not given: direction of the effect not stated beside the values; settings: 30 µM; note: in the data most compounds retested in dose-response had high values
T1 sequence (whole entry): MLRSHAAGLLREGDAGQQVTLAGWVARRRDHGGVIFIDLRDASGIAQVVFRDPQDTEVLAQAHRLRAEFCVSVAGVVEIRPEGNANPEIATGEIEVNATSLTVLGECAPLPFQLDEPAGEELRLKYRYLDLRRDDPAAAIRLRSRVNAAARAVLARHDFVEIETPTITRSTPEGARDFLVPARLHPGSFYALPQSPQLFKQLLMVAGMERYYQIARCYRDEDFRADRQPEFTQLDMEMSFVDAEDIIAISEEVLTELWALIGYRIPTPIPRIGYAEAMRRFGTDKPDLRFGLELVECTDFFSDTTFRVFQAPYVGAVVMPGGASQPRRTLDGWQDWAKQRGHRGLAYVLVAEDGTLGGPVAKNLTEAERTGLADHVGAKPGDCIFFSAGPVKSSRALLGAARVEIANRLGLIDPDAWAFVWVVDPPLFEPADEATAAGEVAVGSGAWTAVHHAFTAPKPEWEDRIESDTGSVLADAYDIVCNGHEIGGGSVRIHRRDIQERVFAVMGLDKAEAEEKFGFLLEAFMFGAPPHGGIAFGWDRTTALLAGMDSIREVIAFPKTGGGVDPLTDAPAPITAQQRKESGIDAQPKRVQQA

Compared with `CC(NC(=O)CCc1cccs1)c1nnc2n1CCC2` (stereo unspecified), `CC(C)c1nc(C(=O)N2CCOCC2CC(=O)c2ccco2)c[nH]1` (stereo unspecified) is lower in Percent Effect: -0.379% for the first, -0.629% for the second.

Going from `COC(=O)c1ccoc1COC(=O)CCc1ccc(OC)c(OC)c1` to `COc1ccc(NC(C)=O)c(N2CCN(C(C)=O)CC2)n1`, the Percent Effect rises from -3.44% to 2.32%.

First: c1ccc(Cn2cc(CNCC3CCCN3c3cccnn3)cn2)cc1 (stereo unspecified)
Second: CC(C)c1ncc2c(n1)CN(Cc1nc(Cc3ccccc3)no1)CC2
The Percent Effect of the first is higher: 8.82% for the first, -4.05% for the second.

Compared with `COc1cccc(C(=O)N2CCc3ncnc(C)c3CC2)c1`, `Cc1cccc(C(=O)N2CCCN(Cc3cnn(C)c3)CC2)n1` is lower in Percent Effect: -1.32% for the first, -3.08% for the second.

Compared with `Cc1cccc(CN2C[C@@H]3CN(C(=O)[C@H]4CCCO4)C[C@@H]3C2=O)c1`, `CCn1nc(C(=O)N2CCCC(n3cncn3)C2)ccc1=O` (stereo unspecified) is higher in Percent Effect: -6.69% for the first, -5.19% for the second.

Going from `CC(NC(=O)NCCCO)c1ccc2c(c1)OCCO2` (stereo unspecified) to `CCNC(=O)[C@@H]1C[C@@H](NC(=O)c2cccnc2O)CN1Cc1ccsc1`, the Percent Effect falls from 0.291% to -2.94%.

Going from `CN(CC(=O)N1CCCC1Cn1cccn1)c1cnccn1` (stereo unspecified) to `N#Cc1ccc(C(=O)N2CCn3c(Cn4cccn4)cnc3C2)cc1`, the Percent Effect rises from -1.26% to 1.54%.

Compared with `O=C(CCNCC(F)(F)F)N1CCC(Nc2cccnn2)CC1`, `CCn1cc(CN2CCCN(C(=O)CCCn3cncn3)CC2)cn1` is lower in Percent Effect: 2.25% for the first, -4.34% for the second.

Compared with `CC(C)N(C)C(=O)C1=NOC2(CCN(C(=O)c3ccc(Cl)cc3)C2)C1` (stereo unspecified), `CCc1ccc(OCC(O)CN2CCN(S(C)(=O)=O)CC2)cc1` (stereo unspecified) is lower in Percent Effect: 1.19% for the first, -0.577% for the second.

Compared with `Cc1cc(C)n(CC2CCCCN2Cc2cscn2)n1` (stereo unspecified), `CCc1c(C)nn(CCNC(=O)C2CCCN(C(=O)N(C)C)C2)c1C` (stereo unspecified) is lower in Percent Effect: -3.34% for the first, -4.11% for the second.

Work on `COCCN(C)C[C@@H]1CN(C(=O)c2ccoc2)C[C@@H]1CO` yielded a Percent Effect of -4.07%.

target: Shiga toxin 2 (Escherichia coli O157:H7) (UniProt P09385+P09386); test: E. coli 0.157:H7 Shiga Toxin SOP - stx2 screening assay; type: functional; set-up: scale not given: direction of the effect not stated beside the values; settings: 30 µM

Going from `O=C(CCO)N1CCOC2(CCCN(C(=O)c3ccco3)C2)C1` (stereo unspecified) to `O=C1COC2(CCN(C(=O)c3ccco3)CC2)CN1Cc1ccccn1`, the Percent Effect rises from -15.2% to -3.41%.

Compared with `CCCS(=O)(=O)N1CCC2(CC1)CN(c1ccccn1)CCO2`, `COC[C@@]12CC[C@@H](N3CCOCC3)C[C@H]1CCN(c1ncccc1Cl)C2` is higher in Percent Effect: -46.8% for the first, 23% for the second.

First: CC(=O)N1CCc2c(nc(-c3ccncc3)nc2N(C)CC(O)CO)C1 (stereo unspecified)
Second: COc1cccc(C(=O)N2CCc3ncnc(C)c3CC2)c1
The Percent Effect of the first is higher: 5.83% for the first, -12% for the second.

First: Cc1n[nH]c(=O)c2c(NC(=O)CN3CCOC(C)C3)oc(C)c12 (stereo unspecified)
Second: Cc1ccc(OC2(C(=O)O)CCN(C(=O)c3nc(C)oc3C)CC2)cn1
The Percent Effect of the first is lower: -52.2% for the first, 0.158% for the second.

Compared with `CC(Cn1ccnc1)NC(=O)C1(c2ccc3c(c2)OCCO3)CCCC1` (stereo unspecified), `CC(NC(=O)NCCCO)c1ccc2c(c1)OCCO2` (stereo unspecified) is higher in Percent Effect: -20.7% for the first, -10.2% for the second.

Going from `Cc1cc(C)cc(OCCC(=O)N2CCCC(n3cncn3)C2)c1` (stereo unspecified) to `CCn1nc(C(=O)N2CCCC(n3cncn3)C2)ccc1=O` (stereo unspecified), the Percent Effect rises from 5.55% to 18.8%.

Compared with `N#CCSCCCN1CCN(C(=O)c2ccc(Cl)cc2)CC1`, `Cn1cc(Cl)cc1C(=O)N1CCN(Cc2ccsc2)CC1` is higher in Percent Effect: -35.2% for the first, 15.6% for the second.

Going from `Cc1ccc(C(=O)N2CCSCC2)cc1NC(=O)Cn1cncn1` to `Cc1cccc(C(=O)N2CCCN(Cc3cnn(C)c3)CC2)n1`, the Percent Effect falls from -22.8% to -31.1%.

First: Cc1ncc(CNC(=O)Nc2cc(C(F)(F)F)c[nH]c2=O)s1
Second: CC[C@H](C)Nc1nccc(-c2cnc3sc(C)c(C)n3c2=O)n1
The Percent Effect of the first is higher: -19.6% for the first, -27.1% for the second.

First: Cc1csc(Nc2cc(C3CCCCN3C)nc(C)n2)n1 (stereo unspecified)
Second: Cc1cc(C)n(CC2CCCCN2Cc2cscn2)n1 (stereo unspecified)
The Percent Effect of the first is lower: -11.8% for the first, 25.2% for the second.

Going from `CNc1nc2c(s1)C(c1c(Cl)cccc1Cl)CC(=O)N2` (stereo unspecified) to `CC(C)c1ncc2c(n1)CN(Cc1nc(Cc3ccccc3)no1)CC2`, the Percent Effect falls from 5.63% to -0.282%.

First: c1ccc2oc(CCCN3CCOC(Cn4cccn4)C3)nc2c1 (stereo unspecified)
Second: CN(CC(=O)N1CCCC1Cn1cccn1)c1cnccn1 (stereo unspecified)
The Percent Effect of the first is lower: -3.52% for the first, -0.699% for the second.

Compared with `O=C(c1ccc(F)cc1)N1CCC2(CCCN2CC2CC2)CC1`, `CC(C)N(C)C(=O)C1=NOC2(CCN(C(=O)c3ccc(Cl)cc3)C2)C1` (stereo unspecified) is higher in Percent Effect: -20.9% for the first, -2.21% for the second.

Compared with `CC(Cc1ccco1)NC(=O)Nc1ccc(S(C)(=O)=O)nc1` (stereo unspecified), `CC(C)c1nc(C(=O)N2CCOCC2CC(=O)c2ccco2)c[nH]1` (stereo unspecified) is higher in Percent Effect: -17.3% for the first, -1.83% for the second.

Going from `CC(NC(=O)CCc1cccs1)c1nnc2n1CCC2` (stereo unspecified) to `O=C(CCNCC(F)(F)F)N1CCC(Nc2cccnn2)CC1`, the Percent Effect falls from 3.4% to -14.2%.

Compared with `COC(=O)c1ccoc1COC(=O)CCc1ccc(OC)c(OC)c1`, `COc1ccc(NC(C)=O)c(N2CCN(C(C)=O)CC2)n1` is lower in Percent Effect: 0.432% for the first, -15.1% for the second.

First: c1ccc(Cn2cc(CNCC3CCCN3c3cccnn3)cn2)cc1 (stereo unspecified)
Second: N#Cc1ccc(C(=O)N2CCn3c(Cn4cccn4)cnc3C2)cc1
The Percent Effect of the first is higher: 22.8% for the first, 0.128% for the second.

First: Cc1cccc(CN2C[C@@H]3CN(C(=O)[C@H]4CCCO4)C[C@@H]3C2=O)c1
Second: CCNC(=O)[C@@H]1C[C@@H](NC(=O)c2cccnc2O)CN1Cc1ccsc1
The Percent Effect of the first is lower: -9.8% for the first, 19.7% for the second.

Compared with `CCc1ccc(OCC(O)CN2CCN(S(C)(=O)=O)CC2)cc1` (stereo unspecified), `CCn1cc(CN2CCCN(C(=O)CCCn3cncn3)CC2)cn1` is lower in Percent Effect: 22.4% for the first, -21.5% for the second.

First: CCc1c(C)nn(CCNC(=O)C2CCCN(C(=O)N(C)C)C2)c1C (stereo unspecified)
Second: COCCN(C)C[C@@H]1CN(C(=O)c2ccoc2)C[C@@H]1CO
The Percent Effect of the first is higher: 20% for the first, 15.1% for the second.

— ChEMBL document CHEMBL3988442, “University of Dundee, Small-Polar-MMV Screening Library” (2021)
